The source of these data is paper PMC9838217, “Structure of SALL4 zinc finger domain reveals link between AT-rich DNA binding and Okihiro syndrome”.

What all share (experiment): HT-SELEX; high values mean tight binding
Common to all, as to conditions: protein: recombinant; vector His6-GST; dsDNA, one strand shown

One assay deals with T1, SALL4 ZFC4 WT (HT-SELEX) (Mus musculus, UniProt Q8BX22 870-940).
T1 sequence: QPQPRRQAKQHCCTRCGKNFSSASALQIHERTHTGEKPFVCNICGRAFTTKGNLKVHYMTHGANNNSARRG
In a few lines:
(§1)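 Purified recombinant mouse SALL4 zinc finger cluster 4 (residues 870–940, 1 µg) was incubated with library DNA (1.5 µg first cycle, 200 ng later) in 100 µl of 10 mM Tris–HCl pH 7.5, 50 mM NaCl, poly(dI-dC) and DTT for 10 min at room temperature, with Ni2+ bead capture and reselection for up to 6 cycles in triplicate. MiSeq reads were scanned for 6-mers. Binding signal is each canonical k-mer's read fraction as fold change relative to the initial random library.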

The target in assay [1] is T2, SALL4 ZFC4 R900W (HT-SELEX) (Mus musculus, UniProt Q8BX22 870-940, R900W).
T2 sequence: T1 sequence with R31W
The gist of the method:
as §1

Assay [2] has as its target T3, SALL4 ZFC4 G921D (HT-SELEX) (Mus musculus, UniProt Q8BX22 870-940, G921D).
T3 sequence: T1 sequence with G52D
The gist of the method:
as §1

Numbering of substitutions follows the chain as printed.

Consider CTTCTC, for which the binding signal with SALL4 ZFC4 WT (HT-SELEX) stood at 0.952 ± 0.0502 fold-change vs cycle 0; in assay [1] it was 1.11 ± 0.0917 fold-change vs cycle 0; in assay [2], 1.07 ± 0.0618 fold-change vs cycle 0.

With GGGAGA, the binding signal with SALL4 ZFC4 WT (HT-SELEX) was determined as 0.48 ± 0.0185 fold-change vs cycle 0; in assay [1] it was 0.566 ± 0.0484 fold-change vs cycle 0; in assay [2] it was 0.638 ± 0.033 fold-change vs cycle 0.

For the sequence AGAGAT, the binding signal with SALL4 ZFC4 WT (HT-SELEX) was 1.51 ± 0.0705 fold-change vs cycle 0; in assay [1], 1.65 ± 0.139 fold-change vs cycle 0; in assay [2], 1.53 ± 0.135 fold-change vs cycle 0.

For the sequence CTATCA, the values for the binding signal (with SALL4 ZFC4 WT (HT-SELEX); in assay [1]; in assay [2]) were 1.36 ± 0.0524 fold-change vs cycle 0, 1.47 ± 0.0491 fold-change vs cycle 0 and 1.41 ± 0.0867 fold-change vs cycle 0, respectively.

Take ACCTGG: the binding signal with SALL4 ZFC4 WT (HT-SELEX) came to 0.46 ± 0.021 fold-change vs cycle 0; in assay [1], 0.537 ± 0.0102 fold-change vs cycle 0; in assay [2], 0.635 ± 0.0393 fold-change vs cycle 0.

In the case of CTCGTA, the binding signal was 0.764 ± 0.033 fold-change vs cycle 0 in the assay with SALL4 ZFC4 WT (HT-SELEX), 0.867 ± 0.0258 fold-change vs cycle 0 in assay [1] and 0.901 ± 0.00732 fold-change vs cycle 0 in assay [2].

Regarding GCTCAC, the figures for the binding signal (with SALL4 ZFC4 WT (HT-SELEX); in assay [1]; in assay [2]) were 0.361 ± 0.0205 fold-change vs cycle 0, 0.415 ± 0.0136 fold-change vs cycle 0 and 0.554 ± 0.021 fold-change vs cycle 0, respectively.

As for CAAACA, the binding signal with SALL4 ZFC4 WT (HT-SELEX) was determined as 1.04 ± 0.0367 fold-change vs cycle 0; in assay [1] it was 1.17 ± 0.0357 fold-change vs cycle 0; in assay [2] it was 1.18 ± 0.0394 fold-change vs cycle 0.

Take GATAAC: the binding signal with SALL4 ZFC4 WT (HT-SELEX) was found to be 1.49 ± 0.117 fold-change vs cycle 0; in assay [1], 1.52 ± 0.136 fold-change vs cycle 0; in assay [2], 1.44 ± 0.166 fold-change vs cycle 0.

With GACTCA, the binding signal in the assay with SALL4 ZFC4 WT (HT-SELEX) came to 0.768 ± 0.0401 fold-change vs cycle 0; in assay [1], 0.889 ± 0.022 fold-change vs cycle 0; in assay [2], 0.937 ± 0.0191 fold-change vs cycle 0.

Take AGTTAC: the binding signal came to 1.44 ± 0.0411 fold-change vs cycle 0 in the assay with SALL4 ZFC4 WT (HT-SELEX), 1.56 ± 0.0396 fold-change vs cycle 0 in assay [1] and 1.49 ± 0.117 fold-change vs cycle 0 in assay [2].

For AGGTCG, the binding signal with SALL4 ZFC4 WT (HT-SELEX) came out at 0.312 ± 0.0215 fold-change vs cycle 0; in assay [1], 0.372 ± 0.0129 fold-change vs cycle 0; in assay [2] it was 0.511 ± 0.0677 fold-change vs cycle 0.

Take AGACAT: the binding signal in the assay with SALL4 ZFC4 WT (HT-SELEX) was 1.29 ± 0.0778 fold-change vs cycle 0; in assay [1] it was 1.45 ± 0.0615 fold-change vs cycle 0; in assay [2], 1.37 ± 0.0528 fold-change vs cycle 0.

For the sequence AGATCG, the binding signal in the assay with SALL4 ZFC4 WT (HT-SELEX) was determined as 0.674 ± 0.0467 fold-change vs cycle 0; in assay [1] it was 0.774 ± 0.0175 fold-change vs cycle 0; in assay [2], 0.926 ± 0.0361 fold-change vs cycle 0.

CAAAGG: the binding signal with SALL4 ZFC4 WT (HT-SELEX) came out at 0.765 ± 0.046 fold-change vs cycle 0; in assay [1] it was 0.898 ± 0.0341 fold-change vs cycle 0; in assay [2], 0.935 ± 0.0222 fold-change vs cycle 0.

AACAGA: the results for the binding signal (with SALL4 ZFC4 WT (HT-SELEX); in assay [1]; in assay [2]) were 1.28 ± 0.057 fold-change vs cycle 0, 1.41 ± 0.0434 fold-change vs cycle 0 and 1.35 ± 0.0868 fold-change vs cycle 0, respectively.

As for GCGTTA, the binding signal in the assay with SALL4 ZFC4 WT (HT-SELEX) is 0.54 ± 0.0741 fold-change vs cycle 0; in assay [1], 0.582 ± 0.053 fold-change vs cycle 0; in assay [2], 0.668 ± 0.0435 fold-change vs cycle 0.

Turning to GGGAAC, the binding signal in the assay with SALL4 ZFC4 WT (HT-SELEX) turned out to be 0.517 ± 0.0146 fold-change vs cycle 0; in assay [1], 0.591 ± 0.0347 fold-change vs cycle 0; in assay [2], 0.653 ± 0.041 fold-change vs cycle 0.

As to ACTCCG, the binding signal with SALL4 ZFC4 WT (HT-SELEX) turned out to be 0.4 ± 0.00858 fold-change vs cycle 0; in assay [1], 0.466 ± 0.0288 fold-change vs cycle 0; in assay [2], 0.594 ± 0.0678 fold-change vs cycle 0.

Regarding CACACC, the binding signal with SALL4 ZFC4 WT (HT-SELEX) came out at 0.375 ± 0.0351 fold-change vs cycle 0; in assay [1] it was 0.468 ± 0.0362 fold-change vs cycle 0; in assay [2], 0.561 ± 0.0498 fold-change vs cycle 0.

For AAAAAC, the results for the binding signal (with SALL4 ZFC4 WT (HT-SELEX); in assay [1]; in assay [2]) were 1.45 ± 0.0971 fold-change vs cycle 0, 1.49 ± 0.0832 fold-change vs cycle 0 and 1.42 ± 0.0693 fold-change vs cycle 0, respectively.

Consider GACATA, for which the binding signal was 1.19 ± 0.0463 fold-change vs cycle 0 in the assay with SALL4 ZFC4 WT (HT-SELEX), 1.28 ± 0.0199 fold-change vs cycle 0 in assay [1] and 1.25 ± 0.0289 fold-change vs cycle 0 in assay [2].

As to GTCTTA, the figures for the binding signal (in the assay with SALL4 ZFC4 WT (HT-SELEX); in assay [1]; in assay [2]) were 1.27 ± 0.0474 fold-change vs cycle 0, 1.39 ± 0.0618 fold-change vs cycle 0 and 1.35 ± 0.0901 fold-change vs cycle 0, respectively.

On to GAGGTA, for which the figures for the binding signal (with SALL4 ZFC4 WT (HT-SELEX); in assay [1]; in assay [2]) were 0.857 ± 0.032 fold-change vs cycle 0, 0.988 ± 0.0197 fold-change vs cycle 0 and 0.996 ± 0.0208 fold-change vs cycle 0, respectively.

For ACATCG, the figures for the binding signal (in the assay with SALL4 ZFC4 WT (HT-SELEX); in assay [1]; in assay [2]) were 0.64 ± 0.0291 fold-change vs cycle 0, 0.729 ± 0.00758 fold-change vs cycle 0 and 0.829 ± 0.0505 fold-change vs cycle 0, respectively.

With CAAATA, the values for the binding signal (in the assay with SALL4 ZFC4 WT (HT-SELEX); in assay [1]; in assay [2]) were 1.9 ± 0.117 fold-change vs cycle 0, 1.72 ± 0.1 fold-change vs cycle 0 and 1.55 ± 0.137 fold-change vs cycle 0, respectively.

For ACCCAA, the binding signal in the assay with SALL4 ZFC4 WT (HT-SELEX) was 0.736 ± 0.034 fold-change vs cycle 0; in assay [1] it was 0.839 ± 0.0217 fold-change vs cycle 0; in assay [2], 0.873 ± 0.0335 fold-change vs cycle 0.

As for CACACG, the binding signal was determined as 0.405 ± 0.0118 fold-change vs cycle 0 with SALL4 ZFC4 WT (HT-SELEX), 0.525 ± 0.0166 fold-change vs cycle 0 in assay [1] and 0.649 ± 0.0779 fold-change vs cycle 0 in assay [2].

Consider TAGCCA, for which the results for the binding signal (with SALL4 ZFC4 WT (HT-SELEX); in assay [1]; in assay [2]) were 0.536 ± 0.0328 fold-change vs cycle 0, 0.614 ± 0.0132 fold-change vs cycle 0 and 0.733 ± 0.0537 fold-change vs cycle 0, respectively.

For GAGGGA, the binding signal was 0.53 ± 0.0239 fold-change vs cycle 0 with SALL4 ZFC4 WT (HT-SELEX), 0.609 ± 0.0584 fold-change vs cycle 0 in assay [1] and 0.684 ± 0.0537 fold-change vs cycle 0 in assay [2].
